This is an account of results in PubChem BioAssay.

The source made the active and inactive calls. Unless noted, no rule for the calls is given here.

The nature of test [1]: compound effects on lung adenocarcinoma cell viability – A549, calcein-AM fluorescence, 48 h, basal, profiling panel (AID 1162). Also: test concentration not given here. The note with it: higher = more signal.
Test [2] can be described thus: compound effects on differentiated 3T3-L1 adipocyte viability – cell-based, 3T3-L1 adipocytes, calcein-AM fluorescence, 48 h, basal, profiling panel (AID 1163). Also: test concentration not given here. Conditions: 3T3-L1 adipocytes viability, higher = more signal.
A short description of test [3]: compound effects on hepatocellular carcinoma cell viability – HepG2, calcein-AM fluorescence, 48 h, basal, profiling panel (AID 1164). Also: test concentration not given here. The note with it: higher = more signal.
Test [4] is described as follows: compound effects on multiple myeloma cell viability – MM1S, calcein-AM fluorescence, 48 h, basal, profiling panel (AID 1165).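 Also: viability of MM1S multiple myeloma cells under basal unstimulated conditions; test concentration not given here.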 The note with it: higher = more signal.
Test [5] can be described thus: calcein-AM signal in unstimulated myeloma cells – cell-based, calcein-AM fluorescence, 48 h, PK04 Diversity Set, profiling panel (AID 1166).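 Also: cells grown under basal conditions without added stimulus; test concentration not given here.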 Conditions: RPMI8226 myeloma viability, higher = more signal.
The nature of test [6]: JC-1 mitochondrial signal, unstimulated HepG2 cells – cell-based, JC-1 fluorescence, 24 h, 100 nL compound, profiling panel (AID 1167). Also: test concentration not given here. The note with it: HepG2 mitochondrial potential, higher = more signal.
Test [7] can be described thus: JC-1 mitochondrial signal, unstimulated adipocytes – cell-based, JC-1 fluorescence, 3T3-L1 adipocytes, 24 h, 100 nL compound, profiling panel (AID 1168). Also: test concentration not given here. Conditions: JC-1 mitochondrial fluorescence, higher = more signal, called active from +8 up or from −8 down.
Test [8] is described as follows: JC-1 mitochondrial signal, unstimulated myeloma cells – cell-based, JC-1 fluorescence, RPMI8226, 24 h, 100 nL compound, profiling panel (AID 1169). Also: test concentration not given here. Conditions: JC-1 mitochondrial potential fluorescence, higher = more signal.
Test [9] is described as follows: JC-1 mitochondrial signal, unstimulated MM1S myeloma – cell-based, JC-1 fluorescence, 24 h, 100 nL compound, profiling panel (AID 1170). Also: test concentration not given here. The note with it: MM1S mitochondrial potential, higher = more signal.
Test [10] can be described thus: resazurin metabolic signal in A549 cells – cell-based, resazurin fluorescence, 24 h, PK04 Diversity Set, profiling panel (AID 1171). Also: test concentration not given here. Conditions: A549 viability, higher = more signal, called active from +8 up or from −8 down.
The nature of test [11]: resazurin metabolic signal in HepG2 cells – cell-based, resazurin fluorescence, 24 h, PK04 Diversity Set, profiling panel (AID 1172). Also: test concentration not given here. Conditions: HepG2 viability, higher = more signal. Background: The colour change of resazurin is a common sign of viable cells or microbes.
Test [12] is described as follows: budding yeast growth changes without added modifier – OD600, strain BY4716, 24 h, basal condition, primary screen (AID 1173). The note with it: S. cerevisiae BY4716 growth, OD600, 24 h; higher = more signal, called active from +8 up or from −8 down.
Test [13] is described as follows: viability profiling in MM1S myeloma cells – cell-based, resazurin fluorescence, basal, 24 h, PK04 Diversity Set, profiling panel (AID 1174). Also: test concentration not given here. The note with it: higher = more signal, called active from +8 up or from −8 down.
Test [14] has as its target Dihydroorotate dehydrogenase (quinone), mitochondrial (Plasmodium falciparum (isolate 3D7)) (UniProt Q08210). The experiment in a line: inhibition of P. falciparum DHODH – biochemical, C-terminal His tag, absorbance 600 nm, primary screen (AID 1175).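 Also: recombinant parasite enzyme with a five histidine tag at its C terminus; test concentration not given here.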 The note with it: PfDHODH enzyme, DCIP absorbance 600 nm; higher = more signal, called active from +8 up or from −8 down.
Test [15] in a line: inhibition of PAO1 biofilm formation – strain PAO1, LB-PBS medium, absorbance 600 nm, primary screen (AID 1176). Also: test concentration not given here. Conditions: P. aeruginosa PAO1 growth/biofilm, A600, 12 h; higher = more signal.
The nature of test [16]: growth modulation of vineyard yeast isolate – strain RM11-1a, OD600, basal, 24 h, primary screen (AID 1177).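 Also: cultures grown under basal conditions with no added stressor; test concentration not given here.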 Conditions: S. cerevisiae RM11-1a growth, OD600, 24 h; higher = more signal, called active from +8 up or from −8 down.
Test [17] is described as follows: growth of efflux-deficient E. coli DRC39 – strain DRC39, OD650, 24 h, E. coli filamentation inducers, primary screen (AID 1178).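 Also: growth measured as culture turbidity by optical density at 650 nm; test concentration not given here.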 The note with it: E. coli DRC39 acrAB, higher = more signal, called active from +8 up or from −8 down.
Test [18] can be described thus: growth of efflux-deficient E. coli DRC39 – strain DRC39, OD650, 48 h, E. coli filamentation inducers, primary screen (AID 1179).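 Also: screen aims at cell division blockers that make cells filament.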 The note with it: E. coli DRC39 delta-acrAB growth, higher = more signal, called active from +8 up or from −8 down.
The nature of test [19]: viability profiling in RPMI8226 myeloma cells – cell-based, resazurin fluorescence, basal, 24 h, PK04 Diversity Set, profiling panel (AID 1180).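 Also: RPMI8826 multiple myeloma cell line at 5000 cells per well; test concentration not given here.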 Conditions: higher = more signal.
In test [20] the target is E3 ubiquitin-protein ligase XIAP (Homo sapiens) (UniProt P98170). The experiment in a line: small molecules binding XIAP protein – biophysical, small-molecule microarray, fluorescence 635 nm, primary screen (AID 1181).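 Also: score merges 667 nm emission and signal to noise over triplicate slides.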 Conditions: higher = more signal.
Sequence of E3 ubiquitin-protein ligase XIAP (Homo sapiens) (P98170 whole entry, looked up): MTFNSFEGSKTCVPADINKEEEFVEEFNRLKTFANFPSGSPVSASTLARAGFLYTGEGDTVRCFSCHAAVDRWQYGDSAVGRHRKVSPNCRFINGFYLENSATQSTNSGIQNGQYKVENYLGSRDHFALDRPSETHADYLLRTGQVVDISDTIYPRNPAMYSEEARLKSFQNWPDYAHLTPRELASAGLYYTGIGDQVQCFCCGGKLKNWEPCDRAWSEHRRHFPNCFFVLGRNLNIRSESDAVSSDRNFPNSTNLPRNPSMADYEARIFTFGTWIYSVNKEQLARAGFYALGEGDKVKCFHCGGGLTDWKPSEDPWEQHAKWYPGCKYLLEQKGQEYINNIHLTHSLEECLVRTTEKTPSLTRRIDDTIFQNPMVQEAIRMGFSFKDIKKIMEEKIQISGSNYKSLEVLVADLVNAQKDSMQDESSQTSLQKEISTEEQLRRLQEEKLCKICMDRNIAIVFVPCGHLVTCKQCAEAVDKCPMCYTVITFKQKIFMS

Sequence of Dihydroorotate dehydrogenase (quinone), mitochondrial (Plasmodium falciparum (isolate 3D7)) (Q08210 whole entry, looked up): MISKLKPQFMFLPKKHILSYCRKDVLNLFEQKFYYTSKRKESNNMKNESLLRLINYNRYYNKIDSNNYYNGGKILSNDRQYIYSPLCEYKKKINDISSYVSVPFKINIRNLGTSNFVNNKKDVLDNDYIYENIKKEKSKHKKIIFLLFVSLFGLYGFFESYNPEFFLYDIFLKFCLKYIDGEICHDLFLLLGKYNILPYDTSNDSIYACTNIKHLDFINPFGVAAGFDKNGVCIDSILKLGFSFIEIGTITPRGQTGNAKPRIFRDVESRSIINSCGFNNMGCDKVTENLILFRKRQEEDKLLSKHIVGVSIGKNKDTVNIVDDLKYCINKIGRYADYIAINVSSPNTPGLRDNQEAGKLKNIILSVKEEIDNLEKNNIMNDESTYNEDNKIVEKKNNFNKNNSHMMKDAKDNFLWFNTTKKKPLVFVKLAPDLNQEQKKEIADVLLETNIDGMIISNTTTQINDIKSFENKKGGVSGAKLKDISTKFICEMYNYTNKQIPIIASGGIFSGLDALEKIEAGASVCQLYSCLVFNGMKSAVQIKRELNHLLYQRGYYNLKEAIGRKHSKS

Consider `COc1ccc([Si](C)(C)[C@@H]2[C@@H](CCO)O[C@]3(C(=O)N(Cc4ccccc4)c4ccc(N5C(=O)c6ccccc6Oc6ccccc65)cc43)[C@H]2C)cc1`, for which the z-score in [1] was -1.47; in test [2], -0.0095; in [3], -1.96; in test [4], -1.77; in [5], -2.66; in test [6] it was -0.871. For the same compound, the z-score was -0.735 (inactive) in test [7]; -0.848 in [8]; -1.36 in test [9]; -1.07 (inactive) in [10]; 1.09 in test [11]; 1.84 (inactive) in test [12]. Besides, the z-score in [13] was -1.3 (inactive); in test [15] it was 0.225 (inactive); in test [16], 3.88 (inactive); in test [17] it was 0.727 (inactive); in [18] it was 0.435 (inactive); in test [19] it was -1.81. For the same compound, the composite z-score is -0.641 (inactive) in test [14] and -0.157 in [20].
Regarding `COCCOC(=O)N1C(=O)[C@@]2(c3cc(C#CCCO)ccc31)[C@H](c1ccc(O)cc1)N1[C@H](c3ccccc3)[C@H](c3ccccc3)OC(=O)[C@H]1[C@@H]2C(=O)N1CCc2cc(OC)c(OC)cc2C1`, the z-score in [1] is 1.1; in [2], 0.462; in test [3], 1.04; in [4] it was 0.664; in [5] it was 0.113; in [6] it was 0.374. In addition, the z-score in test [7] is 0.57 (inactive); in test [8], -0.253; in test [9], -0.602; in test [10] it was -0.0256 (inactive); in test [11], 0.458; in test [12], 0.537 (inactive). Also, the z-score in test [13] is 0.202 (inactive); in test [15] it was 0.318 (inactive); in test [16], 1.26 (inactive); in test [17] it was 0.886 (inactive); in test [18], 0.821 (inactive); in test [19], 1.26. The composite z-score in test [14] was -1.1 (inactive); in test [20], -0.0272.
Regarding `COCCOC(=O)N1C(=O)[C@@]2(c3cc(C#CC4(O)CCCCCC4)ccc31)[C@H](c1ccc(OCCO)cc1)N1[C@H](c3ccccc3)[C@H](c3ccccc3)OC(=O)[C@H]1[C@@H]2C(N)=O`, the z-score is -0.29 in test [1]; 0.902 in test [2]; -1.52 in test [3]; -3.04 in test [4]; -3.86 in test [5]; -2.03 in test [6]. The z-score is -0.408 (inactive) in [7]; -0.814 in [8]; -1.21 in [9]; -0.933 (inactive) in test [10]; -0.776 in test [11]; 0.581 (inactive) in test [12]. Also, the z-score in [13] is -3.25 (inactive); in test [15], 1.84 (inactive); in test [16], 1.89 (inactive); in test [17] it was -0.236 (inactive); in test [18], -0.635 (inactive); in [19], -3.62. Moreover, the composite z-score is -0.259 (inactive) in test [14] and -0.142 in test [20].
On to `C=CCOC(=O)[C@@H]1[C@H]2C(=O)O[C@H](c3ccccc3)[C@H](c3ccccc3)N2[C@H](c2ccc(OCCOC(=O)[C@H]3C[C@H]4C(=O)NCC(=O)N4[C@H]3c3ccc(O)cc3)cc2)[C@@]12C(=O)Nc1ccc(I)cc12`, for which the z-score in test [1] was -0.441; in test [2], -0.105; in [3], 0.273; in [4] it was -0.172; in [5], -0.0622; in test [6], -1.59. Besides, the z-score was 0.91 (inactive) in test [7]; -0.772 in test [8]; -1 in [9]; 1.1 (inactive) in [10]; -0.675 in test [11]; 2.01 (inactive) in test [12]. For the same compound, the z-score in test [13] is -0.349 (inactive); in test [15] it was 3.08 (inactive); in test [16] it was 1.28 (inactive); in test [17] it was -0.0185 (inactive); in [18], -0.282 (inactive); in [19], -0.331. Further, the composite z-score in [14] was -1.14 (inactive); in test [20], -0.0669.
`C=CCC(OC(C)=O)[C@@H]1[C@@H](N(Cc2ccc(-c3ccccc3)cc2)C(=O)c2ccc(-c3ccccc3)cc2)c2cc(OCCCO)ccc2N1C(=O)c1ccc2ccccc2n1` (stereo not given in full): the z-score in test [1] was 0.393; in test [2], 0.167; in [3], 0.486; in test [4] it was -0.265; in test [5] it was -0.189; in [6], 2.22. Besides, the z-score in test [7] is -0.124 (inactive); in test [8] it was -0.742; in test [9] it was -0.133; in [10] it was 1.67 (inactive); in test [11] it was 1.16; in [12], -0.599 (inactive). Also, the z-score in test [13] is 1.3 (inactive); in test [15], 0.149 (inactive); in test [16], -0.354 (inactive); in [17], 0.348 (inactive); in test [18], 0.308 (inactive); in test [19] it was 1.13. The figures for the composite z-score in [14] and in [20] were -0.149 (inactive) and -0.0103, respectively.
